Data on 28 molecules can be found in PubChem BioAssay.

The first assay relates to glycogen synthase kinase-3 (GSK3A per assay name; protocol says GSK3B). Nature of the assay: GSK3 binders on small-molecule microarrays, primary screen, biochemical, small-molecule microarray, 635 nm fluorescence, GSK3A (AID 1103). Further: the record names both GSK3A and GSK3B. As to conditions: small-molecule microarray binding, fluorescence 635 nm; higher = more signal.
`O=C(NCc1ccccc1)[C@]1(Cc2ccccc2)N=C(c2ccc(OCCCO)cc2)O[C@@H]1c1ccccc1` returned a composite z-score of 0.789.

With `O=C1O[C@@H](c2ccccc2)[C@@H](c2ccccc2)N2[C@@H](c3ccc(O)cc3)[C@]3(C(=O)Nc4ccc(C#CC5(O)CCCCCC5)cc43)[C@@H](C(=O)N3CCN(c4ncccn4)CC3)[C@H]12`, the composite z-score came to 0.709.

`COCC(=C=CC[C@@H](O)c1ccccc1OCCO)C[C@@H](O)c1ccccn1` returned a composite z-score of 0.207.

In turn, `C#CCNS(=O)(=O)N(C)C` had a composite z-score of 0.642.

Regarding `C=CCC(OC(C)=O)[C@@H]1[C@@H](N(Cc2ccc(-c3cccc(C(F)(F)F)c3)o2)C(=O)c2cccc3ccccc23)c2cc(OCCCO)ccc2N1C(=O)c1ccc(-c2ccccc2)cc1` (stereo partly drawn), the composite z-score is -0.579.

The molecule `COCCOC(=O)N1C(=O)[C@@]2(c3cc(C#CCC(C(=O)OC)C(=O)OC)ccc31)[C@H](c1ccc(OCCO)cc1)N1[C@H](c3ccccc3)[C@H](c3ccccc3)OC(=O)[C@H]1[C@@H]2C(N)=O` gave a composite z-score of 1.24.

`CCCC[C@H]1OB(O)C[C@H]2C1=C(COc1ccccc1)Cn1c(=O)n(-c3ccccc3)c(=O)n12` registered a composite z-score of 0.61.

The target in another assay is Epidermal growth factor receptor (Homo sapiens) (UniProt P00533). Nature of the assay: EGFR binders on small-molecule microarrays, primary screen, biochemical, small-molecule microarray, 635 nm fluorescence (AID 1104).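 Further: score merges 667 nm emission intensity with spot signal to noise over triplicate slides.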 As to conditions: EGFR binding, higher = more signal.
Epidermal growth factor receptor (Homo sapiens), sequence (P00533 whole entry, looked up): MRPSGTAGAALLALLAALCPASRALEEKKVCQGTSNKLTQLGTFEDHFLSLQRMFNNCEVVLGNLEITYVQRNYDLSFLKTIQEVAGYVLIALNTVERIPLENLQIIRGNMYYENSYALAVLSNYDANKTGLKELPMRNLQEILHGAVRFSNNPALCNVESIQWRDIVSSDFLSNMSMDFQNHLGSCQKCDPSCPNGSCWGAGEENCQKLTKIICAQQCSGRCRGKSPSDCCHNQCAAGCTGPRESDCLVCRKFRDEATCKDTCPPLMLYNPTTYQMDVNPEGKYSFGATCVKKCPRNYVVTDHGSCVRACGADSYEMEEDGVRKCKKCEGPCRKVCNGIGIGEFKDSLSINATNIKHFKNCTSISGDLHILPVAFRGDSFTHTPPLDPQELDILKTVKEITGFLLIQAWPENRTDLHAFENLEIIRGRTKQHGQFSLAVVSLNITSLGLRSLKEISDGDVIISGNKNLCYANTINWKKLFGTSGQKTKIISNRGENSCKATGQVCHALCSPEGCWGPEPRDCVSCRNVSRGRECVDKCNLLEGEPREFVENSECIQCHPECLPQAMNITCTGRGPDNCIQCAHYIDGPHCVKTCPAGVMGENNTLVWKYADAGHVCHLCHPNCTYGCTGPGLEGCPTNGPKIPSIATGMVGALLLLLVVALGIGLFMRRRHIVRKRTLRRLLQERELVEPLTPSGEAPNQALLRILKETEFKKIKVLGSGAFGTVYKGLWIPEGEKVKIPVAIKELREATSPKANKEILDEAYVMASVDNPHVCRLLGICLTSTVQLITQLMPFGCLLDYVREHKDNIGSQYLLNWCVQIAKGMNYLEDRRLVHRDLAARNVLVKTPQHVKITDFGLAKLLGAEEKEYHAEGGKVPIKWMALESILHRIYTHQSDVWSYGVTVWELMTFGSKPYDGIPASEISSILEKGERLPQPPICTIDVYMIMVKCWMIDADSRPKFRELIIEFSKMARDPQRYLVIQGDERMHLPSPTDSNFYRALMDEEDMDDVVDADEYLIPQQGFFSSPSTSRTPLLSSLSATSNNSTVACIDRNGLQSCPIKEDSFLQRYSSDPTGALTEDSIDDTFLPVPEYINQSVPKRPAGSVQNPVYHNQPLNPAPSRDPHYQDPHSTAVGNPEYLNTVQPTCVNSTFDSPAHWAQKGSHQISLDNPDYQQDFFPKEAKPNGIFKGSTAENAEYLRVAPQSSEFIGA
In the case of `COC(=O)[C@@]1(Cc2ccccc2)[C@H]2c3cc(C(=O)N4CCCC4)n(Cc4ccccc4)c3C[C@H]2CN1C(=O)c1ccccc1`, the composite z-score was found to be 0.0075.

`CC(C)C[C@@H]1NC(=O)[C@@]23C(=O)N[C@@H](Cc4ccccc4)C2[C@H](C)[C@@]2(C)O[C@H]2C3/C=C/C/C=C\CNC(=O)[C@@H]2CCCN2C1=O` (stereo partly drawn) had a composite z-score of 0.0731.

The molecule `COC(=O)[C@@]1(Cc2ccc(OC)cc2)[C@H]2c3cc(C(=O)N4CCCC4)n(CCF)c3C[C@H]2CN1C(=O)c1ccccc1` displayed a composite z-score of 1.46.

In turn, `C=C(/C(=C/C[C@@H](OC(=O)c1ccncc1)c1cccc(OCCO)c1)c1cc(C(=O)OC)ccc1OC)C(C)C` returned a composite z-score of -0.0516.

For the molecule `O=C(CS)NCCCCCNC(=O)[C@@H]1C[C@@H]2C(=O)N3CCC[C@H]3C(=O)N2[C@@H]1c1ccc(O)cc1`, the composite z-score was found to be 0.128.

Regarding `COc1cccc(C)c1NC(=O)O[C@H]1[C@H](OC(=O)Nc2ccccc2)[C@H](OC(=O)Nc2ccccc2)[C@@H](OC)O[C@@H]1CO`, the composite z-score was -0.0372.

In turn, `COc1ccc(C#Cc2ccc3c(c2)[C@]2(C(=O)N3)[C@H](C(=O)O)[C@H]3C(=O)O[C@H](c4ccccc4)[C@H](c4ccccc4)N3[C@@H]2c2ccc(OCCO)cc2)cc1` came in with a composite z-score of 0.45.

The molecule `COc1cc2c(cc1OC)CN(C(=O)[C@@H]1[C@H]3C(=O)O[C@H](c4ccccc4)[C@H](c4ccccc4)N3[C@H](c3ccc(O)cc3)[C@@]13C(=O)Nc1ccc(C#CCNC(N)=O)cc13)CC2` showed a composite z-score of 0.0967.

`COc1ccc([Si](C)(C)[C@@H]2[C@@H](CCO)O[C@]3(C(=O)N(Cc4cccc(N5C(=O)COc6ccccc65)c4)c4ccccc43)[C@H]2C)cc1` registered a composite z-score of -0.0851.

Regarding `Cc1ccc(-c2cccc(=O)o2)cc1`, the composite z-score came to 0.115.

On to `COC(=O)c1ccc(OC)c(/C=C\CC(CCc2ccccc2)OC(C)=O)c1` (stereo not drawn), for which the composite z-score was -0.309.

In the case of `C=C(C(=O)CC[C@H](OC(=O)c1cccnc1)c1ccc(OCCO)cc1)C(C)C`, the composite z-score is 0.0365.

For the molecule `CCCC=C(CCC)[C@@H](NS(=O)(=O)c1cccc2cccnc12)c1ccc(C(=O)OC)cc1`, the composite z-score was 1.8.

In the case of `CC(C)CCC[C@@H](C)[C@H]1CC[C@@]2(C)C3=C(CC[C@]12C)[C@@]1(C)CC[C@H](OC(=O)c2ccc(N)cc2)C(C)(C)C1CC3` (stereo partly drawn), the composite z-score was found to be 0.614.

Molecule `C[C@H]1ON(c2ccccc2)[C@@H](c2ccccc2)[C@@H]1C(=O)N1C(=O)OC[C@@H]1c1ccccc1` showed a composite z-score of 0.356.

Consider `Cc1ccc(S[C@]2(C(=O)O)CC(=O)N(Cc3ccccc3C(F)(F)F)[C@@H]2c2ccc(CO)cc2)cc1`, for which the composite z-score was -1.01.

Take `C=CCN1C(=O)[C@@]2(O[C@@H](CCO)[C@H]([Si](C)(C)c3ccc(OC)cc3)[C@H]2C)c2cc(NC(=O)[C@H](C)O)ccc21`: the composite z-score is -0.242.

With `CN1C(=O)C2C=CC(C(O)COCc3ccccc3)N(Nc3ccccc3)C2C1=O` (stereo not drawn), the composite z-score is 0.132.

Regarding `C=CCC(OC(C)=O)[C@@H]1[C@@H](N(Cc2cc3ccccc3o2)C(=O)Cc2ccc(OC)cc2)c2cc(OCCCO)ccc2N1C(=O)c1ccc(-c2ccccc2)cc1` (stereo partly drawn), the composite z-score is -0.426.

Consider `CC1CC/C=C\[C@H]2OC34C=CCN(c5ccc(Cl)cc5)C(=O)[C@H]3N(C(CO)C(C)C)C(=O)[C@]4(C)C2C(=O)O1` (stereo partly drawn), for which the composite z-score was -0.799.

With `COCCOC(=O)N1C(=O)[C@@]2(c3cc(C#CC4(O)CCCCCC4)ccc31)[C@H](C(=O)N1CCc3cc(OC)c(OC)cc3C1)[C@H]1C(=O)O[C@H](c3ccccc3)[C@H](c3ccccc3)N1[C@@H]2c1ccccc1OCCO`, the composite z-score amounted to 0.887.
